Assay results published in PubChem BioAssay (NCI).
About 83,000 compounds went through this panel and 20% of them were active in at least one assay; those are over-represented in the sample as a whole.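 How to read the values: 0–100, growth inhibition (40 = 60% inhibited); 0, no net growth; -100 to 0, cell death (-40 = 40% of starting cells died; -100 = all dead).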 A number with no mark means an inactive call. Active and inactive are the calls of the source. The calls were made as follows: active = growth percent below 10; inactive = the rest.

How the values were obtained:
Assay in all cases: NCI-60 one-dose screen, 48 h (100 = growth as untreated, 0 = no growth, -100 = all killed)
Conditions in all cases: 10 µM unless noted
HCT-15 colon = test system: HCT-15 colon
HT29 colon = test system: HT29 colon
SNB-75 CNS = test system: SNB-75 CNS
U251 CNS = test system: U251 CNS
PC-3 prostate = test system: PC-3 prostate
UACC-62 melanoma = test system: UACC-62 melanoma
LOX IMVI melanoma = test system: LOX IMVI melanoma
SK-MEL-28 melanoma = test system: SK-MEL-28 melanoma
UO-31 renal = test system: UO-31 renal
ACHN renal = test system: ACHN renal
CAKI-1 renal = test system: CAKI-1 renal
A498 renal = test system: A498 renal
MOLT-4 leukemia = test system: MOLT-4 leukemia
SN12C renal = test system: SN12C renal
CCRF-CEM leukemia = test system: CCRF-CEM leukemia
SK-MEL-2 melanoma = test system: SK-MEL-2 melanoma
EKVX NSCLC = test system: EKVX NSCLC
TK-10 renal = test system: TK-10 renal
SK-MEL-5 melanoma = test system: SK-MEL-5 melanoma

Row | SMILES | growth (HCT-15 colon) | growth (HT29 colon) | growth (SNB-75 CNS) | growth (U251 CNS) | growth (PC-3 prostate) | growth (UACC-62 melanoma) | growth (LOX IMVI melanoma) | growth (SK-MEL-28 melanoma) | growth (UO-31 renal) | growth (ACHN renal) | growth (CAKI-1 renal) | growth (A498 renal) | growth (MOLT-4 leukemia) | growth (SN12C renal) [%] | growth (CCRF-CEM leukemia) | growth (SK-MEL-2 melanoma) [%] | growth (EKVX NSCLC) [%] | growth (TK-10 renal) [%] | growth (SK-MEL-5 melanoma) [%]
1 | c1ccc(-c2nc(N3CCOCC3)c3c4c(sc3n2)CCCCCC4)nc1 | 46.9% | 65.9% | 29.4% | 50.3% | 32.2% | 51.7% | 69.6% | 75.5% | 25.9% | 63.4% | 35.3% | -6.33% (active) | 52.7% |  |  |  |  |  | 
2 | O=c1nc(NO)[nH]c(=O)n1Cc1ccccc1 | 101% | 103% | 92.8% | 99.7% | 98.1% | 105% | 103% | 107% | 90.3% | 101% | 93.1% | 100% | 109% | 113 | 108% |  |  |  | 
3 | N#Cc1ccc(C(F)(F)F)nc1N1CCC(C(=O)Nc2ccc(Cl)cc2)CC1 | 43.9% | 51.5% | 105% | 65.3% | 51% | 84.8% | 43.7% | 87.2% | 74% | 68.7% | 73.1% | 64.2% | 41% | 80.3 |  |  |  |  | 
4 | COC(=O)C1C2CC3c4[nH]c5cc(OC)ccc5c4CCN3CC2CC(OC2CCCCO2)C1OC (configuration not stated) | 99.8% | 94.4% | 84.4% | 97% | 87.1% | 99.3% | 95.4% | 101% | 92.8% | 99.6% | 83.2% |  | 99.2% | 108 | 89.2% | 106 | 101 | 104 | 
5 | COc1ccc(NC(=O)c2ccc3c(c2)nc(-c2ccc(Cl)cc2)n3-c2cc(C(C)(C)C)[nH]n2)cc1 | 82.6% | 116% | 77.8% | 83.3% | 68.1% | 79.6% |  | 95.4% | 62.4% | 90.1% | 61% | 62.2% | 55.1% | 86 |  | 92.7 |  | 75.8 | 70.7
6 | Cc1cc(=O)[nH]n1-c1cc(Cl)ccc1N | 92.4% | 102% | 88.4% | 108% | 106% |  | 94.7% | 115% |  | 100% |  | 120% | 112% | 110 |  |  | 117 | 98.1 | 112
7 | CNc1ccc(Br)cc1-c1n[nH]c(=O)[nH]c1=O | 102% | 112% | 77.4% | 96.2% | 99.5% | 105% | 98.6% | 107% | 71.3% | 94.6% | 76% |  | 99.5% | 108 | 102% |  |  |  | 
8 | COc1ccccc1-n1c(SCc2cc(OC)c(OC)c(OC)c2)nc2ccc(Cl)cc2c1=O | 27.8% | 7.69% (active) | -4.26% (active) | 25.6% | 19.6% | 34.3% |  | 49.4% | 42.6% | 44.2% | 42.6% | 5.01% (active) | 15.4% | 70.3 | 2.88% (active) |  |  |  | 27.7
9 | CC(C)(C)[Si](C)(C)OC1[C@@H](O[Si](C)(C)C(C)(C)C)[C@@H](CNC(=O)NC(=O)C(F)(F)F)O[C@H]1n1cnc2c(NC(=O)Nc3ccccc3)ncnc21 (some centres not stated) | 69.7% | 21.3% | 72.8% | 78.6% | -35.5% (active) | 84.3% | 56.2% | 97.9% | -24.2% (active) | 76.2% | 16.6% | 96.9% | -41.7% (active) | 81.1 |  |  |  |  | 
10 | Nc1ccccc1-c1n[nH]c(=O)[nH]c1=O | 104% | 106% | 89.5% | 94.2% | 96.9% | 89% | 97.8% | 103% | 86.8% | 104% | 87.5% | 107% | 106% | 97.7 |  |  |  |  | 
11 | NC(=O)c1nc2c([nH]c1=O)CCCC2 | 102% | 101% | 89.6% | 106% | 101% | 106% | 99.1% | 103% | 83.5% | 106% | 93% | 99.4% | 97.3% | 107 | 94.4% | 106 | 114 | 102 | 
12 | CCOC(=O)C1=C(C)N2C(=NC3=C(CCCC/C3=C\c3ccccc3)C2c2ccccc2)S1 (configuration not stated) | 96.9% | 84.4% | 96.9% | 98.3% | 87.6% | 85.5% | 100% | 98% | 91% | 102% | 90.2% | 92.3% | 96.4% |  | 98.3% |  |  |  | 
13 | COc1ccc(/C=C2\SC(=O)N(CN3CCN(c4cc5c(cc4F)c(=O)c(C(=O)O)cn5C4CC4)CC3)C2=O)cc1 | 106% | 111% | 85.1% | 99.8% | 97.6% | 98.1% | 79.9% | 112% | 80.2% | 111% | 94.1% |  | 116% | 108 | 111% | 101 | 97.4 | 104 | 
14 | CSc1nnc(-c2sc3nnc(-c4ccccc4)c(-c4ccccc4)c3c2O)o1 | 54.6% | 107% | 78.4% | 62.9% |  | 58.9% |  | 85.5% |  | 83.6% | 43.5% |  | 61.8% | 75.7 |  | 102 | 77.5 | 100 | 83.5
15 | CN1CCN(c2nc(-c3ccncc3)nc3sc4c(c23)CCCCCC4)CC1 | 76.5% | 24.3% | 14.5% | 63.5% | 61.9% | 86.6% | 64.9% | 83.5% | 33.7% | 68.3% | 46.7% | 31.7% | 50.9% | 67.8 | 79.5% |  |  |  | 
16 | COc1ccc(-n2c(SCc3cc(OC)c(OC)c(OC)c3)nc3ccc(C)cc3c2=O)c(OC)c1 | 23.7% | 11.3% | 29.6% | 24.9% | 8.75% (active) | 24.3% | 31.6% | 40.8% | 18.2% | 44.9% | 13.4% | -16.4% (active) | 11.3% | 45.2 | 0% (active) |  |  |  | 17.6
17 | Cc1nc2cc(Nc3nc(NCCO)nc(Nc4ccc(F)cc4)n3)ccc2n1Cc1ccccc1 | 100% | 71.9% | 102% | 86.3% |  |  | 81.9% | 108% | 78.8% | 98.3% | 100% |  |  | 91.1 | 1.93% (active) | 122 |  | 133 | 80.3
18 | CC(C)(C)[Si](C)(C)OC1[C@@H](COC(N)=O)O[C@@H](n2cnc3c(N)ncnc32)[C@H]1O[Si](C)(C)C(C)(C)C (some centres not stated) | 88% | 93.6% | 99.4% | 82.7% | 18.4% | 85.5% | 98.2% | 98.3% | 51.9% | 89.1% | 91.9% | 106% | -40.1% (active) | 102 | 50.3% |  |  |  | 96.9
19 | COC1(OC)C2(Cl)C=C(c3ccccc3)C1(Cl)C(Cl)=C2Cl (configuration not stated) | 119% | 83.5% | 67% |  | 86.2% | 96.6% | 90% | 102% | 70% | 108% | 92.7% | 105% | 74.3% | 104 | 91% | 87 |  | 106 | 104
20 | CC(C)(C)[Si](C)(C)OC1[C@@H](CNC(=O)NC(=O)CCl)O[C@@H](n2cnc3c(N)ncnc32)[C@H]1O[Si](C)(C)C(C)(C)C (some centres not stated) | -72.8% (active) | -74.7% (active) | 50% | -81% (active) | -83% (active) | -75% (active) | -91.3% (active) | -14.4% (active) | -96.8% (active) | -95.8% (active) | -64.8% (active) | -12.9% (active) | -53.5% (active) |  | -46.5% (active) |  |  |  | 90.6
